Measurements published in PubChem BioAssay (NCI).
Compounds without any hit were thinned out: in the full panel of roughly 83,000, 20% have a hit.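 For each line, cells grew in 96-well plates with the test compound present at a single concentration for 48 hours.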 The source made the active and inactive calls. How the source made its calls: active means growth percent below 10; inactive means the rest.

How the values were obtained:
Assay in all cases: NCI-60 one-dose screen, 48 h (100 = growth as untreated, 0 = no growth, -100 = all killed)
Conditions in all cases: 10 µM unless noted
SN12C renal = tested on: SN12C renal
UO-31 renal = tested on: UO-31 renal
TK-10 renal = tested on: TK-10 renal
ACHN renal = tested on: ACHN renal
CAKI-1 renal = tested on: CAKI-1 renal
A498 renal = tested on: A498 renal
CCRF-CEM leukemia = tested on: CCRF-CEM leukemia
MOLT-4 leukemia = tested on: MOLT-4 leukemia
SR leukemia = tested on: SR leukemia
RPMI-8226 leukemia = tested on: RPMI-8226 leukemia
OVCAR-8 ovarian = tested on: OVCAR-8 ovarian
OVCAR-5 ovarian = tested on: OVCAR-5 ovarian
OVCAR-4 ovarian = tested on: OVCAR-4 ovarian
SK-OV-3 ovarian = tested on: SK-OV-3 ovarian
IGROV1 ovarian = tested on: IGROV1 ovarian
OVCAR-3 ovarian = tested on: OVCAR-3 ovarian
HS 578T breast = tested on: HS 578T breast
NCI/ADR-RES ovarian = tested on: NCI/ADR-RES ovarian
SK-MEL-2 melanoma = tested on: SK-MEL-2 melanoma

Measured: growth

O=C(Nc1cccc2[nH]c(C(F)(F)F)nc12)c1ccc(Br)cc1F
active: A498 renal -0.338% | RPMI-8226 leukemia 4.55%
inactive: SN12C renal 26.5% | UO-31 renal 10.9% | TK-10 renal 52.8% | ACHN renal 33.5% | CAKI-1 renal 14.6% | CCRF-CEM leukemia 47.1% | MOLT-4 leukemia 26.9% | SR leukemia 18.5% | OVCAR-8 ovarian 33.2% | OVCAR-5 ovarian 98.9% | OVCAR-4 ovarian 11.8% | SK-OV-3 ovarian 65.1% | IGROV1 ovarian 42.2% | OVCAR-3 ovarian 24.4% | HS 578T breast 70.4% | NCI/ADR-RES ovarian 10.8%

CCOc1ccc(Nc2nc(-c3c(C)nc4ncccn34)cs2)cc1
inactive: SN12C renal 14.3% | UO-31 renal 33.9% | TK-10 renal 54.1% | ACHN renal 20.5% | CAKI-1 renal 34.1% | OVCAR-8 ovarian 16.5% | OVCAR-5 ovarian 20.7% | OVCAR-4 ovarian 39.6% | IGROV1 ovarian 33.7% | HS 578T breast 34.1%
active: A498 renal -17.2% | CCRF-CEM leukemia -4.93% | MOLT-4 leukemia 8.54% | SR leukemia 6.09% | RPMI-8226 leukemia -9.92% | SK-OV-3 ovarian 3.86% | OVCAR-3 ovarian -20.9% | NCI/ADR-RES ovarian 8.95%

O=C1C[C@H](N2C(=O)c3ccccc3S2(=O)=O)C2CO[C@@H]1O2
active: CAKI-1 renal -80.1% | CCRF-CEM leukemia 4.58%
inactive: SN12C renal 91.8% | UO-31 renal 63.7% | TK-10 renal 92.4% | ACHN renal 78.2% | A498 renal 93.9% | MOLT-4 leukemia 79% | SR leukemia 10.3% | RPMI-8226 leukemia 91.1% | OVCAR-8 ovarian 93.7% | OVCAR-5 ovarian 97.5% | OVCAR-4 ovarian 84.3% | SK-OV-3 ovarian 98.5% | IGROV1 ovarian 103% | OVCAR-3 ovarian 86.9% | HS 578T breast 102% | NCI/ADR-RES ovarian 98.3%

O=C1Nc2ccc(Br)cc2C12CC(c1ccccc1)=NN2 (stereo unspecified)
inactive: SK-MEL-2 melanoma 74.9% | SN12C renal 61.7% | UO-31 renal 48.4% | TK-10 renal 77.8% | CAKI-1 renal 51.5% | CCRF-CEM leukemia 32.3% | MOLT-4 leukemia 36.3% | SR leukemia 12.5% | RPMI-8226 leukemia 28.3% | OVCAR-8 ovarian 61% | OVCAR-5 ovarian 82% | OVCAR-4 ovarian 67.5% | SK-OV-3 ovarian 48.4% | IGROV1 ovarian 52.6% | OVCAR-3 ovarian 24.1% | HS 578T breast 47% | NCI/ADR-RES ovarian 40.8%
